Test results as given in PubChem BioAssay AID651812 (National Center for Advancing Translational Sciences (NCATS), 2012).
About 650 (31%) of roughly 2,100 compounds were called active. Not shown: some 16% with an inconclusive outcome. This is one part of the list. Values without a mark were called inactive. Calls follow the shape of the dose curve; as a rule, active = well fitted inhibition curve with a large enough effect; inconclusive = small, poorly fitted or top-dose-only effect; inactive = flat fitted curve, though single readings scatter.

test: qHTS for inhibitors of Vif-A3G interactions: Cherry picks; settings: HeLa A3G-eYFP + Vif (tagged APOBEC3G with the HIV-1 protein that degrades it), 24 h; Potency: eYFP fluorescence increase; series mostly up to 36.9 µM; activity, negative = fluorescence increase: at the top concentration; also: nearly all actives have a fitted effect of over 80% in size; as to activity, negative = fluorescence increase: % of control where 0% means no effect
From the text: The recent discovery and characterization of host restriction factors, which provide a potent defense to invading retroviruses, has provided new targets for antiviral drug development. APOBEC3G (A3G) and APOBEC3F (A3F) are potent cytidine deaminases that block HIV-1 replication; HIV-1 expresses the Vif protein, which counteracts A3G and A3F by binding to them and inducing their proteasomal degradation. The Vif-A3G and Vif-A3F interactions provide two potential targets for development of small molecules which can interfere with the ability of Vif to degrade A3G or A3F. […] To identify inhibitors that can interfere with Vif mediated degradation of A3G and A3F, we have developed Hela cell lines that stably express A3G or A3F tagged with eYFP at the C-terminal end (A3G-eYFP or A3F-eYFP, respectively) and Vif. In the absence of an inhibitor, Vif induces degradation of A3G-eYFP and A3F-eYFP, and the cells are not fluorescent. In the presence of an inhibitor, it is expected that Vif will be unable to degrade A3G-eYFP and/or A3F-eYFP, resulting in an increase in yellow fluorescence. In this assay, Vif A3G was screened against the cherry picks ordered from the MLSMR. NIH Chemical Genomics Center [NCGC] NIH Molecular Libraries Probe Centers Network [MLPCN] MLPCN Grant: MH093245 Assay Submitter (PI): Vinay Pathak, National Cancer Institute
A3G-Vif cells were harvested from T225 flask and resuspended in phenol free OPTI-MEM medium with 5% FBS. Then 5 uL of 140,000 cells/mL resuspended cells was dispensed into each well of low base Aurora COC 1,536-well plates (black walled, clear bottom) using a Multidrop Combi dispenser. After overnight culture at 37 deg C with 5% CO2, a total of 23 nL of compounds at 5 selected concentrations from the NPC or positive control (2 mM stock of MG132) in DMSO was transferred to each well of the assay plate using a pintool (Kalypsys, San Diego, CA), and the plates were further incubated at 37 deg C with 5% CO2 for 24 hours. After that, the plates were measured on Acumen Explorer (TTP Lab Tech). The fluorescence was detected by 488 nm/Ex and […].
Potency is read from the fitted curve at half-maximal effect.

SMILES	activity, negative = fluorescence increase	Potency
Cc1cc(-c2nc(C)c(C(=O)NN)s2)no1	-0.0599%	
COc1cc(CNCCSc2nnnn2C)ccc1OCc1c(F)cccc1Cl	-0.389% [at 46.1 µM]	
Cn1ncc(N=Cc2c(O)ccc3ccccc23)c1C(=O)Nc1cccc(Cl)c1		11.6 µM (active)
CCOC(=O)C1CCCN(C(=O)c2ccc3nc(-c4cccc(OC)c4)oc3c2)C1 (stereo unspecified)	-9.04%	
CCOC(=O)N1CCN(C(=O)c2ccccc2-c2ccccc2)CC1	-0.014%	
COC(=O)c1sc(-c2cccs2)cc1NC(=O)/C=C/C(=O)O	4.29%	
COc1cccc(NC(=O)c2oc3ccc(S(=O)(=O)N4CCC5(CC4)OCCO5)cc3c2C)c1	-5.82% [at 46.1 µM]	
O=C1c2cccc3c([N+](=O)[O-])ccc(c23)C(=O)N1c1ccccn1		5.8 µM (active)
CN(C)c1ccc(C2C=C(c3ccc(Cl)cc3OC(F)F)Nc3ncnn32)cc1 (stereo unspecified)	-23.3%	
N#C/C(=C/c1ccc(N2CCOCC2)o1)c1ccc(Cl)cc1		1.46 µM (active)
COc1cc(-c2noc(C)c2/C=C/c2cccc([N+](=O)[O-])c2)cc(OC)c1OC	-7.09%	
O=C(NC(=S)N1CCN(C2CCCCC2)CC1)c1ccccc1	13.5% [at 46.1 µM]	
COc1cc(C(=O)N/N=C(\C)c2ccccn2)cc(OC)c1OC	-24%	
Cn1cccc1/C=C1\SC(=Nc2cccc(O)c2)NC1=O	-6.02%	
Cc1sc2nc(CSCC(=O)Nc3ccccc3C#N)[nH]c(=O)c2c1C	-16% [at 46.1 µM]	
CC[n+]1c(/C=C/N(C)c2ccccc2)oc2ccc(F)cc21		17.7 µM (active)
Cc1cc(N2CCCC2)ccc1/C=C1\NC(=S)N(C)C1=O		3.66 µM (active)
S=C(NC1CCCCC1)N(CCc1ccccc1)CCc1ccccc1	-9.72% [at 46.1 µM]	
COc1ccc(/C=N/NC(=O)c2[nH]nc3c2CCc2ccccc2-3)cc1OC	-16.8%	
CCOc1cc(/C=C2/SC(=S)N(CC3CCCO3)C2=O)ccc1O (stereo unspecified)		20.6 µM (active)
Cc1ccc(S(=O)(=O)Nc2cc(-c3nn(C)c(=O)c4ccccc34)ccc2N2CCOCC2)cc1	-12.2%	
CC(=O)c1cccc(-c2ccnc3c2CC(C(=O)NCc2ccco2)O3)c1 (stereo unspecified)	-11.6%	
COc1ccc2nc(N3C(=O)/C(=C/c4ccccc4)NC3=S)sc2c1		3.66 µM (active)
Cc1ccc(C(=O)NCCn2c(N)c(C#N)c3nc4ccccc4nc32)cc1		23.1 µM (active)
CC1C/C(=C/c2cccs2)C(=O)/C(=C/c2cccs2)C1 (stereo unspecified)	2.31%	
CCN(CC)c1ccc(NC(=O)CSc2nc(C3CC3)nc3ccccc23)cc1C	-9.93%	

SMILES	activity, negative = fluorescence increase	Potency
CCCCN1C(=O)/C(=C2/Sc3ccccc3N2C)S/C1=N\c1ncn[nH]1		18.4 µM (active)
Nc1c(N(CCC2=CCCCC2)C(=O)c2ccc([N+](=O)[O-])o2)c(=O)[nH]c(=O)n1Cc1ccccc1		18.4 µM (active)
CN(C)c1ccc(/C=C/c2ccnc3c(Cl)cccc23)cc1		23.1 µM (active)
COc1cc(C(=O)Nc2ccc(C)cc2)c2ccccc2n1	-24.2%	
Cc1cccc(NC(=O)/C(C#N)=C/c2cn(CC(=O)NCc3ccco3)c3ccccc23)c1C	-14.4%	
Cc1ccc(-n2c(=O)c3ccc(C(=O)NCc4ccccc4Cl)cc3n(CC(=O)Nc3cccc(Cl)c3)c2=O)cc1	-3.23% [at 46.1 µM]	
CCOc1ccc(Br)cc1/C(C)=N\NC1=NCCN1	-2.26%	
CCOc1ccc(C(=O)C(CCC(CN(C)C)C(=O)c2ccc(OCC)cc2)CN(C)C)cc1 (stereo unspecified)	-0.142%	
CCn1nc(-c2ccccc2)c2nc3ccccc3nc21		16.4 µM (active)
COc1ccc(NC(=O)C2Cc3c(-c4cccc(C(C)=O)c4)ccnc3O2)cn1 (stereo unspecified)	0.238%	
COC(=O)Nc1ccc(S(=O)(=O)N2CCCc3ccccc32)cc1	-4.64%	
Cc1cc(NC(=O)CSc2nc3c(C)cccc3cc2C#N)no1		20.6 µM (active)
O=C1Nc2ccc(Br)cc2C12NNc1ccccc1O2 (stereo unspecified)		17.7 µM (active)
CCCn1nnc(NC(=S)NC(=O)c2ccccc2OC)n1	13.5% [at 46.1 µM]	
Cc1ccc(/C=C2/NC(=O)N(Cc3ccccc3)C2=O)s1		23.1 µM (active)
Cc1ccc(NC(=O)Cc2ccc(-n3cccc3)cc2)c(C)c1	7.11% [at 46.1 µM]	
CCN1C(=S)SC(=O)C1=C1C=C(C)N(Cc2ccco2)C(C)=C1		14 µM (active)
O=C(Nc1cc(F)cc(F)c1)c1ccc(NCCc2ccccc2)c([N+](=O)[O-])c1		14.6 µM (active)
CCC(=O)NC(=S)Nc1cccc(Cl)c1N1CCCC1	-1.38% [at 46.1 µM]	
CCN(CC)c1ccc2c(c1)OC(N)=C(C#N)C2c1cccnc1 (stereo unspecified)		17.7 µM (active)
COc1ccccc1NC(=O)C1=C(C)Nc2nc3ccccc3n2C1c1cccs1 (stereo unspecified)	-2.86%	
COc1ccc(NC(=O)c2oc3ccc(S(=O)(=O)N4CCOCC4)cc3c2C)cc1	-0.471%	
Cc1cccc(CS(=O)(=O)c2ncc(Cl)c(C(=O)Nc3c(C)cccc3C)n2)c1	1.87%	
Cc1cc2nc(SCCOC(=O)Nc3cccc(Cl)c3)nc(C)c2cc1C	4.01% [at 46.1 µM]	
CCCCOc1ccc(-c2cc(C(F)(F)F)c(C#N)c(SCC(=O)O)n2)cc1		18.4 µM (active)
